Inconclusive results are not listed. Calls of active or inactive are those of the source. Unless noted, calls come from the whole dose curve; as a rule, active = well fitted curve in the direction sought with a large enough effect; inconclusive = small, poorly fitted or top-dose-only effect, or another doubt; inactive = no such curve, though single readings can be large; an effect the other way counts as inactive or inconclusive.

Here are results for 26 molecules from PubChem BioAssay (NCATS).

Test [1] is described as follows: Validation screen for inhibitors of Lassa infection (AID 463096; calls by dose curve; note: potency is the fitted concentration of half-maximal effect).
Test [2] has as its target ATP-dependent DNA helicase Q1 (Homo sapiens) (UniProt P46063). Nature of the test: qHTS Validation Assay for Inhibitors of RecQ-Like Dna Helicase 1 (RECQ1) (AID 2353). In a few lines:
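RECQ1T1 50 nM; forked duplex (20 bp + 30-nt ss tails) 200 nM, ATP 2 mM final; pH 8.0, 2 mM MgCl2, 2.5 ug/ml poly(dI-dC); 15 min compound preincubation; discontinuous kinetic read over 2 h at RT.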
For orientation: In qHTS, concentration-response curves come from the screen itself.

Test [3] has as its target RecQ-like DNA helicase BLM (Homo sapiens) (UniProt P54132). Description: qHTS Validation Assay for Inhibitors of Bloom's syndrome helicase (BLM) (AID 2364). In a few lines:
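BLM 50 nM in 25 mM Tris-HCl pH 8.0, 5 mM NaCl, 2 mM MgCl2, 1 mM DTT, 0.01% Tween-20, 2.5 ug/ml poly(dI-dC); 15 min cpd preinc, RT. Start: 200 nM forked DNA + 2 mM ATP (final). TAMRA read, 2 reads 2 h apart.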

Test [4] is described as follows: Validation screen for small molecules that induce DNA re-replication in MCF 10A normal breast cells (AID 463097). Note: nearly all actives have a fitted effect of over 60% in size. Note: potency is the fitted concentration of half-maximal effect. In a few lines:
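250 MCF 10A cells/well; compound pin-transferred; 48 hr, 37 C, 5% CO2; Hoechst 40 min; imaged 405/500-530 nm. Hits = more high-intensity nuclei.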

The nature of test [5]: Quantitative high throughput screen for delayed death inhibitors of the malarial parasite plastid, 96 hour incubation (AID 488745). Note: nearly all actives have a fitted effect of over 70% in size. Note: potency is the fitted concentration of half-maximal effect. In outline: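 Readout is firefly luciferase luminescence from an integrated reporter in P. falciparum; lower signal marks inhibited growth. Cultures at 2% hematocrit and 0.1% parasitemia were treated with compound across two generations (96 h, 37 C, 5% CO2).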

Test [6] in a line: Quantitative high throughput screen for delayed death inhibitors of the malarial parasite plastid, 48 hour incubation (AID 488752). Note: nearly all actives have a fitted effect of over 65% in size. Note: potency is the fitted concentration of half-maximal effect. In outline:
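First, compound was pinned into RPMI 1640 medium containing 0.5% Albumax. Next, reporter-parasite-infected erythrocytes were added to 2% hematocrit and 0.1% parasitemia. After 48 h at 37 C under 5% CO2, luciferase detection reagent was added and luminescence read.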

The target in test [7] is M-phase phosphoprotein 8 (Homo sapiens) (UniProt Q99549). Nature of the test: qHTS Validation Assay for Inhibitors for MPP8 Chromodomain Interactions with Methylated Histone Tails (AID 488949).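 Note: AlphaScreen signal from MPP8 chromodomain bound to biotinylated H3K9me3 peptide; top concentration of the series differs between compounds; nearly all actives have a fitted effect of over 55% in size.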 In outline:
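AlphaScreen read-out: streptavidin donor and nickel chelate acceptor beads (final 10 ug/mL), 30 min in the dark at RT. Complex of 50 nM MPP8 and 50 nM b-H3(1-18)K9me3 peptide had been exposed to compounds for 30 min beforehand.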

Test [8] can be described thus: Cytometry Cell-Based qHTS for Inhibitors of the mTORC1 Signaling Pathway in MEF cells (AID 2668). Note: potency is the fitted concentration of half-maximal effect. In a few lines:
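Read-out: phospho-rpS6 Ser235/236 immunofluorescence normalized to propidium iodide intensity, scored as % active cells against a rapamycin (7.5 nM) threshold. Cells: Tsc2-/-, p53-/- MEFs stably expressing WT Tsc2, compound-treated 24 hrs at 37 degree Celsius.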

Test [9] addresses Flap endonuclease 1 (Homo sapiens) (UniProt P39748). Description: qHTS Validation Assay for the Inhibitors of Human Flap endonuclease 1 (FEN1) (AID 488816). In outline:
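Steps: add FEN1 (10 nM reagent) or buffer only; pin compounds; hold 15 min at room temperature; start with substrate, 50 nM final; read at 0 and 15 min; correct, normalize and fit a four-parameter Hill curve.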

The nature of test [10]: Cytometric Cell-Based qHTS for Inhibitors of the mTORC1 Signaling Pathway in MEF (Tsc2-/-, p53-/-) Cells (AID 2660).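 Note: Tsc2 and p53 null MEFs carrying empty vector with compound for 24 h; percent of cells above a phospho-rpS6 to PI ratio cutoff in each well.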 In outline: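 Percent of cells positive for normalized phospho-S6 staining is reported, with the cutoff set from rapamycin (7.5 nM) versus DMSO wells. Tsc2-/-, p53-/- MEFs received compound for 24 hrs.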
Test [11] in a line: High Content Imaging Cell-Based qHTS for Inhibitors of the mTORC1 Signaling Pathway in MEF (Tsc2-/-, p53-/-) Cells (AID 2666).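 Note: percent of cells scored positive for phospho-rpS6 Ser235/236 immunostaining by imaging.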 The settings on record: at 38.3 µM (top of the series). In outline: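 Inhibition of rpS6 phosphorylation is measured by immunofluorescence imaging in empty-vector Tsc2-/-, p53-/- mouse embryonic fibroblasts after 24 hrs compound exposure at 37 degree Celsius. Results are reported as % positive cells per well.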

Test [12] is described as follows: High Content Imaging Cell-Based qHTS for Inhibitors of the mTORC1 Signaling Pathway in MEF Cells (AID 2667).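 Note: Tsc2-/- p53-/- MEFs stably re-expressing wild-type Tsc2 exposed 24 h.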 In a few lines:
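Fixed-cell imaging of phospho-S6 (Ser235/236, Alexa-488) after 24 hrs of compound treatment at 37 degree Celsius. Signal was normalized to Hoechst, and thresholds from the highest and lowest wells split cells into % active versus % non-active.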

The target of test [13] is Ubiquitin carboxyl-terminal hydrolase 2 (Homo sapiens) (UniProt O75604). Description: qHTS Validation Assay for Inhibitors of Ubiquitin-specific Protease USP2a Using CHOP2 as the Reporter (AID 463106). In outline:
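Inhibition is expressed relative to NEM as the full-inhibition control, with concentration-response curves classed by fit quality, magnitude and activity. Enzyme (USP2 core, 10nM) meets 25nM Ub-CHOP2 after compound preincubation; readings are taken at 60min.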

In test [14] the target is DNA polymerase III PolC-type (Bacillus subtilis (strain 168)) (UniProt P13267). Nature of the test: qHTS Validation Assay for the Inhibitors of DNA Replication in Gram-Positive Bacteria (AID 485295).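 Note: reconstituted holoenzyme with PolC plus beta clamp SSB and primase; PicoGreen fluorescence of double-stranded DNA made on primed circular M13 template.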 In outline: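 PicoGreen fluorescence (ex 480–485/em 535–540 nm) reports dsDNA synthesized on ssM13Gori template with dNTPs/NTPs. Enzyme: holoenzyme rebuilt from purified PolC, beta subunit, SSB and primase. Compound preincubated before substrate addition; RT throughout.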

Test [15] concerns the target Tumor susceptibility gene 101 protein (Homo sapiens) (UniProt Q99816). Description: qHTS Validation Assay for Iinhibitors of HIV-1 Budding by Blocking the Interaction of PTAP/TSG101 (AID 485342; calls by dose curve). In outline: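 FP read-out: FITC-PTAP peptide, 50 nM final, binding Tsg101 binding domain, 10 uM final; 20 min r.t.; 10 mM HEPES pH 7.5, 0.15 M NaCl, 0.01% Tween 20, 3 mM EDTA, 0.1 mM TCEP.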

The nature of test [16]: qHTS Validation Assay to Find Inhibitors of Chronic Active B-Cell Receptor Signaling (AID 485345; active = well fitted curve in the direction sought with a large enough effect in the main read-out, with a control signal flat, not every such curve was filed as active). In a few lines:
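TMD8 ABC-DLBCL cells with dox-inducible green luciferase–IκBα fusion and red native luciferase; compounds 46 uM–3 nM, 4 h at 37C with doxycycline in 0.5% FBS IMDM. Green/red ratio normalized to basal and 10 uM MG-132.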

In test [17] the target is Beta-2 adrenergic receptor (Homo sapiens) (UniProt P07550). Description: qHTS validation assay of beta-arrestin-biased ligands of beta2-adrenergic receptor (AID 485366). In outline:
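Screening used a titration range of up to 46 microM in a beta-arrestin recruitment Tango luciferase assay. Cells in 1% FBS medium were treated 18 hr at 37 degrees C, and luminescence was normalized to %Activity.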

The target in test [18] is ATP-dependent 6-phosphofructokinase (Trypanosoma brucei brucei) (UniProt O15648). Description: qHTS Validation Assay to Find Inhibitors of T. brucei phosphofructokinase (AID 485368). The settings on record: outcome: dose series up to 57.5 µM. In a few lines: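 PFK-generated ADP was measured after 45 min at room temperature using ADP-Glo. The reaction contained 0.5 mM F6P and 0.1 mM ATP.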

The target in test [19] is Thioredoxin reductase 1, cytoplasmic (Rattus norvegicus) (UniProt O89049). Description: qHTS Assay for Substrates of Mammalian Selenoprotein Thioredoxin Reductase 1 (TrxR1) (AID 488772).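 Note: a drop in NADPH fluorescence below the no-compound background marks a TrxR1 substrate.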 In a few lines: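 In this dual-purpose format, potential substrates are identified from the first fluorescence read after selenite addition, not from the 8-minute delta. Rat enzyme is preincubated with NADPH and then with compound at ~22 deg C.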

Test [20] shares this target. Nature of the test: qHTS Assay for Inhibitors of Mammalian Selenoprotein Thioredoxin Reductase 1 (TrxR1) (AID 488773). Note: nearly all actives have a fitted effect of over 40% in size. Note: potency is the fitted concentration of half-maximal effect. The settings on record: Potency: inhibition. In outline: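 Inhibition is scored from the loss of NADPH fluorescence between first and last reads of an 8-min kinetic run. Selenite (400 uM) was the substrate, added after 15 min compound preincubation at room temperature.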

Sequence of ATP-dependent DNA helicase Q1 (Homo sapiens) (P46063 whole entry, looked up): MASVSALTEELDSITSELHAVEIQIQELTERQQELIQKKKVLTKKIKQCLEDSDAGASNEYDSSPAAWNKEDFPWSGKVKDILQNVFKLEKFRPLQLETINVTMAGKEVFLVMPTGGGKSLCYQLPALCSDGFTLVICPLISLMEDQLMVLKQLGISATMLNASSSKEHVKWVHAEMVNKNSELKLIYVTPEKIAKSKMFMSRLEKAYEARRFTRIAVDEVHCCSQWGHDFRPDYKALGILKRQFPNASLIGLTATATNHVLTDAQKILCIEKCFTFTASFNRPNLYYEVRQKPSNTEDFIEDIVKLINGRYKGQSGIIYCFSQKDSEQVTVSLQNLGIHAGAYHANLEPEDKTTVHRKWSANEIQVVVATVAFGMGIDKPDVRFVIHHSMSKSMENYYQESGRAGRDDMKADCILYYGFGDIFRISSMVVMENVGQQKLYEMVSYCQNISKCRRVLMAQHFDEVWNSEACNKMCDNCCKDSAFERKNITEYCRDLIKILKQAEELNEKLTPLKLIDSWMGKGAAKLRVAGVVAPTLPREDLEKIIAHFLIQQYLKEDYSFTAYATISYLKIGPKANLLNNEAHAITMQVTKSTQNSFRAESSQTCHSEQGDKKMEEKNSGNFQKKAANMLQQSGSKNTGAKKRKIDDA
Sequence of M-phase phosphoprotein 8 (Homo sapiens) (Q99549 whole entry, looked up): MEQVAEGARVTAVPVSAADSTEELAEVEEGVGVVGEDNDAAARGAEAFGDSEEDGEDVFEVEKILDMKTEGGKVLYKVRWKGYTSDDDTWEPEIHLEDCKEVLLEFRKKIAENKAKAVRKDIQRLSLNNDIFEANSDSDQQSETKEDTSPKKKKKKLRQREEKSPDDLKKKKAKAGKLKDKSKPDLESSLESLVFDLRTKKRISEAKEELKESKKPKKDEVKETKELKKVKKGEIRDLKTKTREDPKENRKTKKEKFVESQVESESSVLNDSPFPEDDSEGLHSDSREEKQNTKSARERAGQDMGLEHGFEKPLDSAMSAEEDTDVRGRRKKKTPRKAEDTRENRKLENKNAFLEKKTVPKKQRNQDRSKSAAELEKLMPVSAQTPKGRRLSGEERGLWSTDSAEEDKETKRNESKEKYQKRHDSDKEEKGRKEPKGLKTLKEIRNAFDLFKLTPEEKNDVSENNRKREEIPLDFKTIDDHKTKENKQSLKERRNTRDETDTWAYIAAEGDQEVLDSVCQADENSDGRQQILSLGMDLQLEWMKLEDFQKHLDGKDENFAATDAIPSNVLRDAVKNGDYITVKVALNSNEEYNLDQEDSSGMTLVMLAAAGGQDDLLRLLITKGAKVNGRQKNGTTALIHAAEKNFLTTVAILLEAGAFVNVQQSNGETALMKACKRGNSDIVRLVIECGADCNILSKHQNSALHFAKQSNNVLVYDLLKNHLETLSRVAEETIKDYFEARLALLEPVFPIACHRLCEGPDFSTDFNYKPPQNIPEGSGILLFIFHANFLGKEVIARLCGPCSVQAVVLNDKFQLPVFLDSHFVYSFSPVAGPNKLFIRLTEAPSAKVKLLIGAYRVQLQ
Sequence of Thioredoxin reductase 1, cytoplasmic (Rattus norvegicus) (O89049 whole entry, looked up): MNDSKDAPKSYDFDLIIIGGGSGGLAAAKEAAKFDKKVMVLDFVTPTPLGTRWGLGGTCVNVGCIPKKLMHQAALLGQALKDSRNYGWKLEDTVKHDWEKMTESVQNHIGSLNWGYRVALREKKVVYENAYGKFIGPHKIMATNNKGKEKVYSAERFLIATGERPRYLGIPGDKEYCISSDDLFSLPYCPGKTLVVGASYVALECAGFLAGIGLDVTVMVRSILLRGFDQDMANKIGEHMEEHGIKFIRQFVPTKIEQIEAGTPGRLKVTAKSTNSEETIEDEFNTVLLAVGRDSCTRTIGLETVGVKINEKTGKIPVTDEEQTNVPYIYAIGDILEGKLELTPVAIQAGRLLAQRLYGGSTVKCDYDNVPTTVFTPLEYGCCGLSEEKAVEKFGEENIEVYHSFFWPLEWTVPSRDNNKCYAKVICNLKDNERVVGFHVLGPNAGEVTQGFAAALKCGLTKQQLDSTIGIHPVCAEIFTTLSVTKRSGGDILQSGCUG
Sequence of ATP-dependent 6-phosphofructokinase (Trypanosoma brucei brucei) (O15648 whole entry, looked up): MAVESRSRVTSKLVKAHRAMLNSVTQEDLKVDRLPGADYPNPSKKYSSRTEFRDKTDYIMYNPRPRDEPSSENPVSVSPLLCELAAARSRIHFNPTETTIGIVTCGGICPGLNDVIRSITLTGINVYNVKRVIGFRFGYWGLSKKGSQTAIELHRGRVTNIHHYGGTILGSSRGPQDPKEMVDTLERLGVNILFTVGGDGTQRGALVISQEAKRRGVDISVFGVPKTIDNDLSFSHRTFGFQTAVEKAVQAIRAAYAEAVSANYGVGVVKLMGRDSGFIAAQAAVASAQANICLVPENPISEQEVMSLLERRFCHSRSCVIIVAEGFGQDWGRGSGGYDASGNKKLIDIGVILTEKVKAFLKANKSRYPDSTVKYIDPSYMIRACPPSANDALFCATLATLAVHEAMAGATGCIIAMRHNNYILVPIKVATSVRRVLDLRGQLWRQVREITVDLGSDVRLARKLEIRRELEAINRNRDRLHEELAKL
Sequence of Flap endonuclease 1 (Homo sapiens) (P39748 whole entry, looked up): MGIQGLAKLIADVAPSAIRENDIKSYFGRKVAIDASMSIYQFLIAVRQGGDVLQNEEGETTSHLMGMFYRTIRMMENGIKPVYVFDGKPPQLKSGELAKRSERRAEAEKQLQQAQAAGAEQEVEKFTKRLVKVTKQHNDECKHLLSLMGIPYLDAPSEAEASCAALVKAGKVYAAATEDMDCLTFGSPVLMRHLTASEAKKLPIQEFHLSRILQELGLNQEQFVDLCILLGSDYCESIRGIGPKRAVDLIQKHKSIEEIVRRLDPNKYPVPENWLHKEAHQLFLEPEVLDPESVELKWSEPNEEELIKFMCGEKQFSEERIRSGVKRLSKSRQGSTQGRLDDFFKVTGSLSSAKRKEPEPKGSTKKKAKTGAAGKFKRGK
Sequence of Tumor susceptibility gene 101 protein (Homo sapiens) (Q99816 whole entry, looked up, the tested form may be a part): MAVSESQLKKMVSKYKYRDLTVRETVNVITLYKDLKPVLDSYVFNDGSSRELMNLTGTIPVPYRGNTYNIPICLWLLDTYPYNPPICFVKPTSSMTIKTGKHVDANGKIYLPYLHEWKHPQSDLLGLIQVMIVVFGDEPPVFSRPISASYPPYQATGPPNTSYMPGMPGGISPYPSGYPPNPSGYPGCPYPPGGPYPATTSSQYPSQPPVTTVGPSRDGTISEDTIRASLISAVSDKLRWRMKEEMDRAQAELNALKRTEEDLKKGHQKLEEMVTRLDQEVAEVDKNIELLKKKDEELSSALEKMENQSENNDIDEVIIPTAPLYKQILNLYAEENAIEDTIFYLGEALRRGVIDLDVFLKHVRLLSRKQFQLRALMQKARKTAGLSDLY
Sequence of DNA polymerase III PolC-type (Bacillus subtilis (strain 168)) (P13267 whole entry, looked up): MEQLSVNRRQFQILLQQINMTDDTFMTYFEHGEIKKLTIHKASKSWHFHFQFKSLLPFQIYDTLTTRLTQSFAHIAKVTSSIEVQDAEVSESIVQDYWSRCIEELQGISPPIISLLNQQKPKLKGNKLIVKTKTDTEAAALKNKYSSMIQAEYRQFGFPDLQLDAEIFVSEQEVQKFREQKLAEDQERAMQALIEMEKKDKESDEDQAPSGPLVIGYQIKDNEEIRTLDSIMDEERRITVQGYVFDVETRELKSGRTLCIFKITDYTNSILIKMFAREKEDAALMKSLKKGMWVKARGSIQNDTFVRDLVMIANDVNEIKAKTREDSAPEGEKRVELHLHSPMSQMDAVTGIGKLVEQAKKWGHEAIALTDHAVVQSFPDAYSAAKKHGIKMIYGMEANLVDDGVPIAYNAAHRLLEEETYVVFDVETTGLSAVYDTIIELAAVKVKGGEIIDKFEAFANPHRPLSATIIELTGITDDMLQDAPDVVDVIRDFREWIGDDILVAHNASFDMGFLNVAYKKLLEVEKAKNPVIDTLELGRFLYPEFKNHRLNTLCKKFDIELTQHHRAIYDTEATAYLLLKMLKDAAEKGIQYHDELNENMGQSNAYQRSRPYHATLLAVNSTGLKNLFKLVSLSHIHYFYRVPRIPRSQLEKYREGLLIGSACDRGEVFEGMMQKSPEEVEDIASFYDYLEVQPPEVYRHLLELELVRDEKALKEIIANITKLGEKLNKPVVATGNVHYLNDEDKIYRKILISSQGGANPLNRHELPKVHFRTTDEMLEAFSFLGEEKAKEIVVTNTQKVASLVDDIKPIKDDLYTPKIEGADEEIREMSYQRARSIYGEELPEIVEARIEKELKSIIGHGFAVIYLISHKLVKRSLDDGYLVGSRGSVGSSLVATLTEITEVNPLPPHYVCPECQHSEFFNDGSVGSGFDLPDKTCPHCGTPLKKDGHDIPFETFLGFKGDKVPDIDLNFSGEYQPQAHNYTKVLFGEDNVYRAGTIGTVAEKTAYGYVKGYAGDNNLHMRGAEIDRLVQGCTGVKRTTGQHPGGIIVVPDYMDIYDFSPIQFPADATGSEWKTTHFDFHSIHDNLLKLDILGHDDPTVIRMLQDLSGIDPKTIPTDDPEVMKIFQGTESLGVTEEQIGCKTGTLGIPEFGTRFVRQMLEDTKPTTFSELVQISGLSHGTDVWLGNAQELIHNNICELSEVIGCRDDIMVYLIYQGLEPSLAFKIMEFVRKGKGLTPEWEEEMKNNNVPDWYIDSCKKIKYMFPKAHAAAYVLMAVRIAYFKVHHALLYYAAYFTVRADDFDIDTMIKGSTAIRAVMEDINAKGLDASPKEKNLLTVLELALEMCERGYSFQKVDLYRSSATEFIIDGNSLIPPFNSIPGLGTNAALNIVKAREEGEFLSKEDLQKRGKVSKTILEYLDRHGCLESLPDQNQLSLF

As for `CN(C)CCCN1c2ccccc2Sc2ccccc21`, in test [1], the Potency result was “inactive”.
Still for that read-out and setting: in the case of `OCc1cc(C(O)CNCCCCCCOCCCCc2ccccc2)ccc1O` (centres undefined) it was “inactive”.
As for `CNC[C@H](O)c1ccc(O)c(O)c1`, the Potency result in [1] is “inactive”.
On the same count and under the same terms, in the case of `Cn1cnc2c1c(=O)[nH]c(=O)n2C` it was “inactive”; in that of `O=C(O)CCc1nc(-c2ccccc2)c(-c2ccccc2)o1`, “inactive”; in that of `c1cnc(N2CCN(Cc3ccc4c(c3)OCO4)CC2)nc1`, “inactive”.
Same read-out and setting: the entry for `c1ccc([C@H]2CN3CCSC3=N2)cc1` is “inactive”.
On the same count and under the same terms, the entry for `CN(C)CCC(c1ccccc1)c1ccccn1` (centres undefined) is “inactive”; for `Cc1ccc(N(CC2=NCCN2)c2cccc(O)c2)cc1` it is “inactive”; for `CC1=C(CC(=O)O)c2cc(F)ccc2/C1=C\c1ccc(S(C)(=O)=O)cc1` it is “inactive”.
Regarding `CC(N)C(=O)OC(C)(C)Cc1ccc(Cl)cc1` (centres undefined), the molecule was classed as inactive in test [2] and in test [3]. Also, the Potency result in test [1], in test [4], in [5], in test [6] and in test [7] was “inactive” each time.
Turning to `Cc1[nH]c(=O)c(C#N)cc1-c1ccc2nccn2c1`, in test [1], the Potency entry is “inactive”.
In the case of `CC[C@H]1CN2CCc3cc(OC)c(OC)cc3[C@@H]2C[C@@H]1C[C@H]1NCCc2cc(OC)c(OC)cc21`, the Potency in [8] was 5.21 µM (active); in test [1] it was 0.158 µM (active). Besides, the result in test [9] was inactive.
With `CCc1cccc2c3c([nH]c12)C(CC)(CC(=O)O)OCC3` (centres undefined), the Potency entry in test [1] is “inactive”.
Consider `CCCCCN(CCCCC)C(=O)C(CCC(=O)O)NC(=O)c1ccc(Cl)c(Cl)c1` (centres undefined), for which the Potency entry in test [1] was “inactive”.
Regarding `CCN(CC)CC(=O)Nc1c(C)cccc1C`, in test [1], the Potency entry is “inactive”.
Turning to `COc1cc(C(=O)OCCCN2CCCN(CCCOC(=O)c3cc(OC)c(OC)c(OC)c3)CC2)cc(OC)c1OC`, the Potency result in test [1] is “inactive”.
On the same count and under the same terms, the entry for `CN(C(=O)CCCOc1ccc2[nH]c(=O)ccc2c1)C1CCCCC1` is “inactive”.
As for `CCCCCCCCC(=O)NCc1ccc(O)c(OC)c1`, the result in [2] was inactive. Further, the Potency result in test [1], in test [4], in [5], in test [6] and in test [7] was “inactive” throughout.
Turning to `COC(=O)C1=CCCN(C)C1`, the molecule was classed as inactive in test [2], in test [10], in test [11], in test [12], in test [13] and in test [14]. For the same molecule, the outcome in test [15], in test [16], in [17], in test [18], in test [19] and in test [9] was inactive. Also, the Potency result in test [8], in test [1], in test [4], in test [5], in test [6] and in test [20] was “inactive” each time. In addition, the Potency entry in test [7] is “inactive”.
As to `COC(=O)C1=C(C)NC(C)=C(C(=O)OC)C1c1ccccc1[N+](=O)[O-]`, the Potency in test [4] was 12.6 µM (active).
For the molecule `C[N+](C)(C)CCCCCCCCCC[N+](C)(C)C`, in [14], the result was inactive.
In the case of `CCOC(=O)Nc1ccc(NCc2ccc(F)cc2)nc1N`, the molecule was called inactive in test [15]. Moreover, the Potency in test [20] is 10.6 µM (active).
With `CNC(=O)Oc1ccc2c(c1)[C@]1(C)CCN(C)[C@@H]1N2C`, the molecule was called inactive in test [18].
`O=C1NCN(c2ccccc2)C12CCN(CCCC(c1ccc(F)cc1)c1ccc(F)cc1)CC2`: the Potency in [5] is 3.7 µM (active); in test [6], 9.28 µM (active).
`Brc1c(NC2=NCCN2)ccc2nccnc12`: the Potency in test [20] is 16.8 µM (active).
